# Measurements taken from PubChem BioAssay.
# Active and inactive are the calls of the source.
# Tests used:
# [1] = tested on: PRMT1 (protein arginine N-methyltransferase 1); assay: small molecules binding arginine methyltransferase PRMT1 – biochemical, small-molecule microarray, 635 nm fluorescence, primary screen (AID 1088); conditions: higher = more signal;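 also: binding of Prmt1 protein to compounds spotted on small-molecule microarray slides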
# [2] = growth effects on S. cerevisiae YJM789 – YJM789 clinical isolate, OD600, 24 h, basal, primary screen (AID 1089); conditions: higher = more signal, called active from +8 up or from −8 down;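 also: growth of clinical yeast isolate S. cerevisiae YJM 789 seeded 1000 cells per well; test concentration not given here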
# [3] = S. pombe growth modifiers, basal conditions – strain 972, OD600, 24 h, no modulator, primary screen (AID 1090);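 also: basal condition with compound alone and no growth modifier present; test concentration not given here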; conditions: S. pombe 972 growth, higher = more signal, called active from +8 up or from −8 down
# [4] = budding yeast growth modifiers under rapamycin – strain BY4716, OD600, 96 h, primary screen (AID 1091); also: test concentration not given here; conditions: S. cerevisiae BY4716 + rapamycin, higher = more signal, called active from +8 up or from −8 down
# [5] = target: Torsin-1A-interacting protein 2 (Homo sapiens) (UniProt Q8NFQ8); assay: small molecules binding lysate-expressed LULL1 – cell lysate, human LULL1 lysate, 635/667 nm fluorescence, primary screen (AID 1092); conditions: small-molecule microarray, hLULL1 lysate binding, 635 nm fluorescence; higher = more signal;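 also: probe is lysate of COS7 cells overexpressing human LULL1; score merges per-feature 667 nm fluorescence with signal-to-noise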
# [6] = optical density change of DRC41 E. coli – strain DRC41, OD650, 24 h, E. coli filamentation project, primary screen (AID 1093);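 also: MC1000 strain lacking acrAB efflux and sulA so SOS filamentation is blocked; test concentration not given here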; conditions: E. coli DRC41 growth, higher = more signal, called active from +8 up or from −8 down
# [7] = probe aLefty2 binding to arrayed compounds – biochemical, biotinylated probe, 635/667 nm fluorescence, primary screen (AID 1094); conditions: small-molecule microarray, higher = more signal;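 also: score merges spot fluorescence near 667 nm with spot signal-to-noise ratio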
# [8] = tested on: Noggin (protein binding on small-molecule microarray); assay: small molecules binding Noggin protein – biochemical, 635/667 nm fluorescence, primary screen (AID 1095); conditions: 635 nm fluorescence, higher = more signal;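 also: score merges 667 nm feature fluorescence with signal to noise over triplicate slides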
# [9] = target: Neurogenic locus notch homolog protein 3 (Homo sapiens) (UniProt Q9UM47); assay: small molecules binding NOTCH3 protein – biochemical, 635/667 nm fluorescence, primary screen (AID 1096); conditions: small-molecule microarray, 635 nm fluorescence, higher = more signal
# [10] = probe aEGFR binding to arrayed compounds – biochemical, biotinylated probe, 635/667 nm fluorescence, primary screen (AID 1097); conditions: small-molecule microarray, higher = more signal;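 also: probe is a biotinylated anti-EGFR antibody binding compounds printed on slides; score combines fluorescence near 667 nm and signal to noise of each spot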
# [11] = tested on: Plasmodium falciparum Sir2 (PF13_0152, Sir2A); assay: Plasmodium falciparum Sir2A binding compounds – biochemical, small-molecule microarray, 635 nm fluorescence, primary screen (AID 1098); conditions: fluorescence 635 nm, higher = more signal;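 also: score merges spot fluorescence intensity with its signal-to-noise ratio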
# [12] = probe aDKK1 binding to arrayed compounds – biochemical, biotinylated probe, 635/667 nm fluorescence, primary screen (AID 1099); conditions: small-molecule microarray, higher = more signal;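 also: score merges 667nm spot fluorescence with signal to noise across triplicate slides; reference of the scale not given here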
# [13] = probe aCHRDL2 binding to arrayed compounds – biochemical, biotinylated probe, 635/667 nm fluorescence, primary screen (AID 1100); conditions: small-molecule microarray, higher = more signal
# [14] = change in splice reporter luminescence, either direction, cell-based, HEK293, spliceosome inhibition project, primary screen (AID 1101); conditions: HEK293 splicing luciferase reporter, 24 h, higher = more signal, called active from +8 up or from −8 down;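 also: HEK293 cells carrying a splicing-competent luciferase reporter gene; test concentration not given here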
# [15] = target: Fibroblast growth factor 10 (Homo sapiens) (UniProt O15520); assay: compounds binding fibroblast growth factor 10 – biochemical, small-molecule microarray, 635 nm fluorescence, primary screen (AID 1102); conditions: FGF10 binding, fluorescence 635 nm, higher = more signal
# [16] = tested on: glycogen synthase kinase-3 (GSK3A per assay name; protocol says GSK3B); assay: compounds binding glycogen synthase kinase-3 – biochemical, small-molecule microarray, 635 nm fluorescence, GSK3A, primary screen (AID 1103); conditions: fluorescence 635 nm, higher = more signal; also: the record names both GSK3A and GSK3B
# [17] = target: Epidermal growth factor receptor (Homo sapiens) (UniProt P00533); assay: compounds binding epidermal growth factor receptor – biochemical, small-molecule microarray, 635 nm fluorescence, primary screen (AID 1104); conditions: EGFR binding, higher = more signal;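 also: score merges 667 nm emission intensity with spot signal to noise over triplicate slides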
# [18] = target: Follistatin-related protein 3 (Homo sapiens) (UniProt O95633); assay: compounds binding follistatin-related protein 3 – biochemical, small-molecule microarray, 635 nm fluorescence, primary screen (AID 1105); conditions: FSTL3 binding, higher = more signal;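 also: score merges emission near 667 nm and signal to noise per printed spot across three slides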
# [19] = target: Dickkopf-related protein 1 (Homo sapiens) (UniProt O94907); assay: small molecules binding DKK1 protein – biochemical, small-molecule microarray, 635 nm fluorescence scan, primary screen (AID 1106); conditions: higher = more signal;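 also: score merges emission near 667 nm with signal to noise over three replicate slides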
# [20] = tested on: Inhibin beta A chain (activin A); assay: small molecules binding activin A – biochemical, small-molecule microarray, 635 nm fluorescence scan, primary screen (AID 1107); conditions: INHBA, higher = more signal;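 also: mouse activin A protein probed at 4.33 µg/mL on printed slides; score merges bound-protein fluorescence near 667 nm with spot signal-to-noise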
# Sequence of Epidermal growth factor receptor (Homo sapiens) (P00533 whole entry, looked up): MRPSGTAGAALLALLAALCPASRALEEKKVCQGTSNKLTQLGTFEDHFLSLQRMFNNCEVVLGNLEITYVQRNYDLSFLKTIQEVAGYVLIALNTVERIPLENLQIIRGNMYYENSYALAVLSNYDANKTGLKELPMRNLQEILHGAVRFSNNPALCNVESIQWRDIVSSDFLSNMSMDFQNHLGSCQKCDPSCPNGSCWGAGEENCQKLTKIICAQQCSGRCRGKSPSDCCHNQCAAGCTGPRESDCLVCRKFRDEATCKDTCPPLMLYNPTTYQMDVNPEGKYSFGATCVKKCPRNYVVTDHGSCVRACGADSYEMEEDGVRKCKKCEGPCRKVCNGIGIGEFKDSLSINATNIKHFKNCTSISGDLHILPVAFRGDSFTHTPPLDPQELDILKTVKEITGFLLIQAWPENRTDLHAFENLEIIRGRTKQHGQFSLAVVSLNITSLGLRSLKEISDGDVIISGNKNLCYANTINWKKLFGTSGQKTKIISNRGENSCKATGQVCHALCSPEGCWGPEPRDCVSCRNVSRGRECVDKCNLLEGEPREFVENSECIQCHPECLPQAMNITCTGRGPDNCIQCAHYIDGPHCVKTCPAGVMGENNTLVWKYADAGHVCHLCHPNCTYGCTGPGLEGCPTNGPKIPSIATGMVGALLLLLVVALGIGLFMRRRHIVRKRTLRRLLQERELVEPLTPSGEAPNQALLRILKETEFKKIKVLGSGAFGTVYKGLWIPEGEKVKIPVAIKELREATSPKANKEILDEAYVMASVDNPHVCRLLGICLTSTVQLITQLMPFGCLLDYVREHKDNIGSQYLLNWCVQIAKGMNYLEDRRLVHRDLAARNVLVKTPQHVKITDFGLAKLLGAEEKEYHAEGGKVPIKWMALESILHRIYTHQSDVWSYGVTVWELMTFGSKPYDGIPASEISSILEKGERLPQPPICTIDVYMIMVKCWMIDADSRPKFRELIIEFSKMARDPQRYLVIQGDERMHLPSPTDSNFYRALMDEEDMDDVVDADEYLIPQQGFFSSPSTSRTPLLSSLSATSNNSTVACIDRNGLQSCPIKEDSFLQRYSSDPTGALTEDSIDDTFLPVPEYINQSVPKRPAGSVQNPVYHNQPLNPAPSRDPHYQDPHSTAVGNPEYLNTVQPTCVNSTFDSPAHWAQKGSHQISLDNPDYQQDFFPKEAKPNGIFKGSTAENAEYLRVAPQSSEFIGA
# Sequence of Fibroblast growth factor 10 (Homo sapiens) (O15520 whole entry, looked up): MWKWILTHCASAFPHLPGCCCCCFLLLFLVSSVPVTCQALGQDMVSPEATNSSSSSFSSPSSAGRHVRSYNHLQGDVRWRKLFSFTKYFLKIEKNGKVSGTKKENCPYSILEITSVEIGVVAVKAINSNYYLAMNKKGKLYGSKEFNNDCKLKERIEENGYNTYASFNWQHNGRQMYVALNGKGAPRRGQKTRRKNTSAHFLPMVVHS
# Sequence of Torsin-1A-interacting protein 2 (Homo sapiens) (Q8NFQ8 whole entry, looked up): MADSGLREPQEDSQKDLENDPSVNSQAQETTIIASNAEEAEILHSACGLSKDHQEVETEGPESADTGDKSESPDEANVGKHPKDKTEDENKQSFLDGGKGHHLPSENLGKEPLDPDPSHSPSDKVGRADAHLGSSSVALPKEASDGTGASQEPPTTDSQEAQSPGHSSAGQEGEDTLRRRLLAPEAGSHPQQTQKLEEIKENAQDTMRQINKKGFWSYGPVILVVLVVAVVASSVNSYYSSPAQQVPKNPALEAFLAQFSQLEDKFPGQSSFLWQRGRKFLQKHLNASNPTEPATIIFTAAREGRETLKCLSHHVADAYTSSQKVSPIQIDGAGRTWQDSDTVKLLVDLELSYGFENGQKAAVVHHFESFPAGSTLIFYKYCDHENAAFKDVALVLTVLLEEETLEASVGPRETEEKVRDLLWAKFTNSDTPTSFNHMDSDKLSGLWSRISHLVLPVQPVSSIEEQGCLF
# Sequence of Follistatin-related protein 3 (Homo sapiens) (O95633 whole entry, looked up): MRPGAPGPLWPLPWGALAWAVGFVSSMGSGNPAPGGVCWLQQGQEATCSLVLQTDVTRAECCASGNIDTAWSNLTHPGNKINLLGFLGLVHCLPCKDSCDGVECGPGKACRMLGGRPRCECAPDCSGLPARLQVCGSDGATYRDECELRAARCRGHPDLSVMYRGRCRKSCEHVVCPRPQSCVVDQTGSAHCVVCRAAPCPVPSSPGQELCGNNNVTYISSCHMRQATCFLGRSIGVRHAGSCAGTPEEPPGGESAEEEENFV
# Sequence of Dickkopf-related protein 1 (Homo sapiens) (O94907 whole entry, looked up): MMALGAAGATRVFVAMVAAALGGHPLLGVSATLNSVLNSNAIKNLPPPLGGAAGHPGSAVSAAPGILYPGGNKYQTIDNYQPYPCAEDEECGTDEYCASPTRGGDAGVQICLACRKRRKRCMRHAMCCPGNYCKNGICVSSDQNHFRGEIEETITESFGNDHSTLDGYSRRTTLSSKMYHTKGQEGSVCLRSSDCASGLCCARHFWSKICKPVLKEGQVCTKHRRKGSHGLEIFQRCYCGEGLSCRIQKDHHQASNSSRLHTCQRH
# Sequence of Neurogenic locus notch homolog protein 3 (Homo sapiens) (Q9UM47 whole entry, looked up): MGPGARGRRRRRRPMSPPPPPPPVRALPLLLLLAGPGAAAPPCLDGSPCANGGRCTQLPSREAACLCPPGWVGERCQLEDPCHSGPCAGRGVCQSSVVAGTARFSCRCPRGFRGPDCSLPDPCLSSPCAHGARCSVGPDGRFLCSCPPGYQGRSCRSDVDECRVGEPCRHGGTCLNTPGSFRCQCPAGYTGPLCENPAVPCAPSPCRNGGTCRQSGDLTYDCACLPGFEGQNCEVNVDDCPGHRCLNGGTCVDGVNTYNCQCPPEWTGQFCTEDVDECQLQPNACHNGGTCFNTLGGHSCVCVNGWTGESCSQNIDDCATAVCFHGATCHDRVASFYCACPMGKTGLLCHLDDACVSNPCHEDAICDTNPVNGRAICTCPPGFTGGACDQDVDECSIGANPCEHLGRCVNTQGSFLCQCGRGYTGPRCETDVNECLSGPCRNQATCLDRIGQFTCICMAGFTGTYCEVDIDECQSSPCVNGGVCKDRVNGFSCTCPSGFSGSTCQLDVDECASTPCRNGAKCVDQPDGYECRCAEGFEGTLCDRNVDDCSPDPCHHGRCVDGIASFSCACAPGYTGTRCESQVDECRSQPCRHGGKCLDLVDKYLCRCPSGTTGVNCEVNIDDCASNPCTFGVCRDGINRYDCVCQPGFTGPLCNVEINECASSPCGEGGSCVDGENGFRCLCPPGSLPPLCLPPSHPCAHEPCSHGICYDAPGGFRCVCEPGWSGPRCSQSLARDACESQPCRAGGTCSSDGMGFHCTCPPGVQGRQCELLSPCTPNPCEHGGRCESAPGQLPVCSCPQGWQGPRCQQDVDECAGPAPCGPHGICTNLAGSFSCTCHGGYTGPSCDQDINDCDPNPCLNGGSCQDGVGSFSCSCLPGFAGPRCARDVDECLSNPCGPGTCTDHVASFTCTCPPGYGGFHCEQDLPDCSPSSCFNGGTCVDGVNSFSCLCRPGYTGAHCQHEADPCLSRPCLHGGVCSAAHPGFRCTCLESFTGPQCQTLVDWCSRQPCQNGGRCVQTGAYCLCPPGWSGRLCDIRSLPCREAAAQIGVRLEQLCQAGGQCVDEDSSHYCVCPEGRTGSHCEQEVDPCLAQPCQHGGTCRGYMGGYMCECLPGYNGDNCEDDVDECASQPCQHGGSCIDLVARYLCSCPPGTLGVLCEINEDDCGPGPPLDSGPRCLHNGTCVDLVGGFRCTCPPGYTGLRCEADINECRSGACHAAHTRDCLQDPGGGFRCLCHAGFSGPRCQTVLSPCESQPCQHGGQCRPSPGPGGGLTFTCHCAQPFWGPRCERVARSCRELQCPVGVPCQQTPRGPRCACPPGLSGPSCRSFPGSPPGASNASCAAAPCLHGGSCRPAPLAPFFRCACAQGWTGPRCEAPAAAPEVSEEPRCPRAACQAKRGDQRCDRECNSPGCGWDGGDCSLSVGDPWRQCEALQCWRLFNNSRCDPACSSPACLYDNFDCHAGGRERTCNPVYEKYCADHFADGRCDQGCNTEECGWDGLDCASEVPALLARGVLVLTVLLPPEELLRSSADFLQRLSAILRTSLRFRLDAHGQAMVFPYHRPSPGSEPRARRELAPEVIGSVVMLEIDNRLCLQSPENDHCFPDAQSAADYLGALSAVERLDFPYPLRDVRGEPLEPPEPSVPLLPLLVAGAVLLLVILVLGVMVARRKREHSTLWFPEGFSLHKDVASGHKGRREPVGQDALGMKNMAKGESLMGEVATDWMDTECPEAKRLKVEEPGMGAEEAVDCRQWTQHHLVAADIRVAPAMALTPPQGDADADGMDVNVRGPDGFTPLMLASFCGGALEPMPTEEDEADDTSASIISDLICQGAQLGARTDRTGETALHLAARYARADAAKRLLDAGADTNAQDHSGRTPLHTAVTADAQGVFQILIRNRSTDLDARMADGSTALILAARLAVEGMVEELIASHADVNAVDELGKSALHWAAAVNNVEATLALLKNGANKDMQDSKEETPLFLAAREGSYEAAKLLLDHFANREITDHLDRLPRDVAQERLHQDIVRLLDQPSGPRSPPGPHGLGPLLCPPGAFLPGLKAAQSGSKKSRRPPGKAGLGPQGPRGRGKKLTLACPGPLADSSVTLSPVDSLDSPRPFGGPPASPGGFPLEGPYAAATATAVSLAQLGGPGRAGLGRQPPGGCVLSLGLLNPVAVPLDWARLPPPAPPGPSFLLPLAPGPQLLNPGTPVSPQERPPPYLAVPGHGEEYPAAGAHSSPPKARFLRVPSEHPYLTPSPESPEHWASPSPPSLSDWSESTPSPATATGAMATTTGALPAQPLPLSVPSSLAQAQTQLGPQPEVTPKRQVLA
Compound,composite z-score [1],z-score [2],z-score [3],z-score [4],composite z-score [5],z-score [6],composite z-score [7],composite z-score [8],composite z-score [9],composite z-score [10],composite z-score [11],composite z-score [12],composite z-score [13],z-score [14],composite z-score [15],composite z-score [16],composite z-score [17],composite z-score [18],composite z-score [19],composite z-score [20]
O=C1OCC=C[C@H]2OC34C=CCN(c5ccc6ccccc6c5)C(=O)[C@H]3N(CCCCCO)C(=O)[C@@H]4[C@@H]12 (stereo not given in full),-0.6,-0.594 (inactive),-0.955 (inactive),-0.515 (inactive),3.68,0.198 (inactive),0.306,-1.65,-1.04,-0.177,1.88,0.07,0.878,-0.57 (inactive),-1.17,-1.55,-1.44,-1.56,-1.41,-0.255
O=C1O[C@H](c2ccccc2)[C@H](c2ccccc2)N2[C@H]1[C@@H](C(=O)O)[C@]1(C(=O)Nc3ccc(C#CC4(O)CCCCCC4)cc31)[C@H]2c1ccc(O)cc1,0.871,-0.386 (inactive),-1.22 (inactive),-1.76 (inactive),3.14,2.04 (inactive),-0.142,-0.292,0.0139,0.192,0.502,-0.2,0.14,-0.574 (inactive),0.0884,-0.103,0.161,-0.544,-0.297,0.138
CC(C)N1CC=CC23O[C@@H]4/C=C\CCCOC(=O)C4[C@H]2C(=O)N(CCCCCCO)[C@@H]3C1=O (stereo not given in full),0.529,0.226 (inactive),-2.03 (inactive),-0.331 (inactive),3.18,2 (inactive),-0.121,-1.26,-0.112,-0.152,1.44,0.0846,0.777,0.569 (inactive),-0.614,-0.24,-1.12,-1.04,-1.08,1.03
COc1cc2c(cc1OC)CN(C(=O)[C@@H]1[C@H]3C(=O)O[C@H](c4ccccc4)[C@H](c4ccccc4)N3[C@H](c3ccc(O)cc3)[C@@]13C(=O)Nc1ccc(C#CCCO)cc13)CC2,1.34,1.09 (inactive),0.673 (inactive),1.81 (inactive),2.5,-0.385 (inactive),-0.0809,0.32,0.667,-0.0424,0.552,-0.0984,0.562,-0.117 (inactive),1.19,0.422,-0.0629,0.547,0.755,0.924
COCCOC(=O)N1C(=O)[C@@]2(c3cc(C#CCNC(N)=O)ccc31)[C@H](c1ccc(O)cc1)N1[C@H](c3ccccc3)[C@H](c3ccccc3)OC(=O)[C@H]1[C@@H]2C(N)=O,-1.22,0.878 (inactive),0.0929 (inactive),0.374 (inactive),-0.841,1.04 (inactive),-0.294,-1.99,-1.15,-0.406,-0.583,-0.224,0.444,0.00136 (inactive),-1.62,-1.32,-1.9,-2.16,-1.86,-1.08
